Consider 36 compounds from PubChem BioAssay (NCI).

SMILES strings stand for the structures. Where “and” joins values, the source holds several entries; their conditions need not be identical. Equal values may be shown once. This is part of a sample that, as a whole, favours compounds with a hit. Of some 83,000 tested, about 20% had one in any assay.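 Plates (96-well) were seeded with cells, treated with compound at one concentration, and incubated for 48 hours before percent growth was determined.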 Calls of active or inactive are those of the source.

One experiment has as its system HCC-2998 colon. The experiment in a line: NCI-60 one-dose screen, 48 h (100 = growth as untreated, 0 = no growth, -100 = all killed). To be noted: 10 µM. The method, then: Growth inhibition of the HCC-2998 human tumor cell line is measured as a screen for anti-cancer activity. Cells are grown in 96 well plates and exposed to the test compound for 48 hours. Compounds are tested at a single concentration, which is 10^-5 M for most compounds. The reported endpoint is percent growth (GI% or GIPRCNT), where numbers from 0 - 100% represent growth inhibition, and numbers from -100% - 0 represent cell death. For example, a value of 40 represents 60% growth inhibition. A value of 0 means no net growth occurred over the course of the experiment. A value of -40 indicates 40% of cells at the beginning of the experiment died by the end of the experiment. A value of -100 means all cells are dead at the end of the experiment.
NCI-60 Human Tumor Cell Lines Screen was performed using the standard one-dose NCI protocol, which is described in more detail at https://dtp.cancer.gov/discovery_development/nci-60/default.htm.
Compounds with GIPRCNT values below 10 were considered active. Activity score was based on GIPRCNT using the following formula: […]
Score is 0 for GIPRCNT values of 100 or above, 50 for GIPRCNT values of 0, and 100 for GIPRCNT values of -100.
As for `O=C(Nc1c(Cl)cccc1Cl)Oc1cccc2cccnc12`, the growth is 93.4% (inactive).

Turning to `O=C(O)c1c(Cl)c(Cl)c(Cl)c(Cl)c1-c1c2cc(I)c(=O)c(I)c-2oc2c(I)c(O)c(I)cc12`, the growth was 110% (inactive) and 106% (inactive) and 113% (inactive). Regarding `COc1ccc(-c2cscc2N)cc1`, the growth was 80.1% (inactive). With `O=C(Nc1cccc(Br)c1)Oc1cccc2cccnc12`, the growth is 98.2% (inactive).

The same experiment, now with this note: 10 µM unless noted.
For the compound `CC(=Nc1ccc(N(C)C)cc1)c1ccccc1`, the growth was 58.2% (inactive). For `CC(C)(C)CC(C)(C)c1ccc(OCCSC(=N)N)cc1`, the growth is -16% (active). For `CN(C)CCOc1ccc2c(c1)C(=O)/C(=C\c1ncc([N+](=O)[O-])n1C)C2`, the growth is -86.1% (active). Consider `O=C(CC1(O)C(=O)Nc2c(Cl)ccc(Cl)c21)c1ccc(Cl)cc1Cl` (stereo not given), for which the growth was 110% (inactive).

As to `CCN1/C(=C\c2cc[n+](CC)c3ccccc23)C=Cc2ccccc21`, the growth is 23% (inactive). Regarding `O=C(/C=C\c1ccccc1)N1c2ccccc2CC1c1c[nH]c2ccccc12` (stereo not given), the growth is 85.6% (inactive).

As for `O=C(Oc1cccc2cccnc12)c1ccccc1`, the growth is 108% (inactive) and 104% (inactive). Regarding `CC1OC2CC(=O)OC2C2=C1C(=O)c1c(O)cccc1C2=O` (stereo not given), the growth is -97.4% (active). Regarding `CC(=O)C(=Cc1ccc(C=C(C(C)=O)C(C)=O)cc1)C(C)=O`, the growth was 45.2% (inactive). Consider `c1ccc2c(c1)Nc1cc3ccccc3cc1N2`, for which the growth was 36.8% (inactive).

Regarding `CC(C)c1ccc2nc3ccc(C(=O)NCCN4CCN(c5ccccc5)CC4)cn3c(=O)c2c1`, the growth was 75.9% (inactive). With `N#CSCC(=O)c1ccc(Cl)cc1`, the growth was -19.5% (active). As for `CN(C)C(=O)SC1=C(c2c(Cl)cccc2Cl)C(=O)c2ccccc21`, the growth is 114% (inactive).

`CN=C(N)N/N=C(\C)c1ccc2c(c1)Cc1cc(/C(C)=N/NC(N)=NC)ccc1-2`: the growth is -78.7% (active). Turning to `O=C(/C=C/C=C/c1ccccc1)c1ccco1`, the growth is 114% (inactive). As to `COc1ccc(N=N/N=c2\sc3cc(OC)ccc3n2C)cc1`, the growth was 102% (inactive). On to `CCCCCCCCCCCCCCCCN(CC)CC`, for which the growth was -97.1% (active). For `O=C(Nc1cccc(Br)c1)Oc1ccc(Cl)c2cccnc12`, the growth was 44.9% [100 µM] (inactive).

Regarding `O=C(O)C1C2CC3C(OC(=O)C31)C2Br` (stereo not given), the growth is 88.8% (inactive) and 96.8% (inactive).

For `Oc1c(Cl)cc(Cl)c2cccnc12`, the growth is 74.6% (inactive) and 69.2% (inactive). `C[n+]1c(/C=C/c2ccc([N+](=O)[O-])cc2)ccc2ccccc21`: the growth was 100% (inactive). Consider `Cc1ccc2nc(-[n+]3cc4ccccc4cc3C)ccc2c1`, for which the growth was 42.1% (inactive). Still for that read-out and setting: the value for `CCOC(=O)/C(=C\c1ccc(-c2ccccc2)cc1)C(C)=O` was 95.2% (inactive); that for `CCCCCCCCCCCCCCCCOP(=O)([O-])OCC[N+](C)(C)C` was 17.7% (inactive); that for `Oc1c(Br)c(Br)c(O)c(Br)c1Br` was 128% (inactive). In the case of `COc1cc(NS(C)(=O)=O)ccc1Nc1c2ccccc2nc2ccccc12`, the growth was -44.3% [2.5 µM] (active). With `Nc1nc(N)c2c(ccc3c2ccn3Cc2cccc([N+](=O)[O-])c2)n1`, the growth is -86% (active).

In the case of `Nc1nc(N)c2nc(CNc3ccc(C(=O)NC(CCC(=O)O)C(=O)O)cc3)cnc2n1` (stereo not given), the growth was 16.6% (inactive) and 3.42% (active). Take `C=CCOc1ccc(N=NC(C#N)C#N)cc1`: the growth was 101% (inactive). In the case of `CC1(C)CC([P+](c2ccccc2)(c2ccccc2)c2ccccc2)=NN1`, the growth was 18.1% (inactive).

For `CN(Cc1cnc2nc(N)nc(N)c2n1)c1ccc(C(=O)NC(CCC(=O)O)C(=O)O)cc1` (stereo not given), the growth is 27.7% (inactive). As for `N#CC1C(=O)SC2c3ccccc3C(=O)c3ccccc3C12` (stereo not given), the growth is 102% (inactive).

The same experiment, now with this note: 100 µM.
As for `O=C(Nc1c(Cl)cccc1Cl)Oc1cccc2cccnc12`, the growth is 42.2% (inactive). On the same count and under the same terms, the value for `O=C(O)c1c(Cl)c(Cl)c(Cl)c(Cl)c1-c1c2cc(I)c(=O)c(I)c-2oc2c(I)c(O)c(I)cc12` was -7.72% (active). Consider `COc1ccc(-c2cscc2N)cc1`, for which the growth is 39.6% (inactive). The same measure, in the same setting: the value for `O=C(Nc1cccc(Br)c1)Oc1cccc2cccnc12` was 59.9% (inactive).
